Laboratory results: ChEMBL document CHEMBL3988442, “University of Dundee, Small-Polar-MMV Screening Library” (2021)
About 13,000 (27%) of roughly 48,000 compounds showed an effect of 50% or more. This is one part of the list.

Each molecule was assayed on Wolbachia pipientis (assay: Anti-Wolbachia Cell-Based Screen). Conditions: 5 µM.
Assay type: functional
Design: scale not given: in the data most compounds retested in dose-response had high values
For `CCn1cc(CN2CCCN(C(=O)CCn3cc(C)cn3)CC2)cn1`, the “Percent Effect” value was 86.19%.
With `CCOCCOC(C)C(=O)Nc1nccn1Cc1ccccc1` (centres undefined) the “Percent Effect” value was -11.15%.
For `Cn1ccnc1C1CCN(S(=O)(=O)c2ccc3c(c2)OCCO3)CC1`, the “Percent Effect” value was -44.72%.
For `COCCN1CCN(CC2(O)CCCCC2)CC1`, the “Percent Effect” value was -7.115%.
With `CC(C)Nc1ncnc2c1CCN(C(=O)NCc1cccnc1)CC2.O=C(O)C(F)(F)F` the “Percent Effect” value was -1.871%.
With `CC(C)CC(=O)Nc1cc(C(=O)N(C)C(C)C)ccc1Cl` the “Percent Effect” value was -13.72%.
For `Cc1cnc(-c2nc(O)c3c(n2)CN(C(=O)C2CCOC2)CC3)cn1` (centres undefined), the “Percent Effect” value was 177.2%.
In the case of `c1cnc(N2CCCn3c(nnc3Cn3cccn3)C2)nc1`, the “Percent Effect” value is reported as 3.271%.
With `CCCC(=O)NCCc1cc(N2CCN(C(C)=O)CC2)nc(C2CC2)n1` the “Percent Effect” value was 96.87%.
`O=C(COCCc1ccccc1)N1CCCC(n2cccn2)C1` (centres undefined) was tested, and the “Percent Effect” value was 5.674%.
In the case of `CNC(=O)Cc1noc(Cc2cccc(Br)c2)n1`, the “Percent Effect” value is reported as 1.573%.
In the case of `CCc1ccsc1C(=O)N1CCN(CC(C)O)CC1` (centres undefined), the “Percent Effect” value is reported as 130.8%.
`CCN(CC)S(=O)(=O)NCCc1cc(C)ccc1OC` was tested, and the “Percent Effect” value was 2.679%.
In the case of `Cc1nc(CN2CCN(C(=O)CCc3cccc(Cl)c3)CC2)no1`, the “Percent Effect” value is reported as 2.234%.
`COc1cccc(N2CCN(CC(O)c3cc(C)sc3C)CC2)c1` (centres undefined) was tested, and the “Percent Effect” value was -7.346%.
`CCC(CNC(=O)C1CC1)(OC)c1ccccc1` (centres undefined) was tested, and the “Percent Effect” value was -6.712%.
In the case of `Cc1n[nH]c(C)c1C1CCCN1C(=O)c1coc(Br)c1` (centres undefined), the “Percent Effect” value is reported as 4.835%.
With `Cc1nc(N(C)C)ncc1C(=O)NCCc1csc(-c2cnccn2)n1` the “Percent Effect” value was -3.2%.
In the case of `CC(C(=O)NCCCn1ccnc1)n1cc(Br)cn1` (centres undefined), the “Percent Effect” value is reported as 2.347%.
For `O=C(CC1CC1)N[C@@H]1CN(Cc2ccoc2)C[C@@H]2CCCO[C@@H]21`, the “Percent Effect” value was -6.81%.
With `Cc1cn2c(n1)CCC(NC(=O)CCC(F)(F)F)C2` (centres undefined) the “Percent Effect” value was 10.47%.
With `Cc1ccccc1C1CCN(C(=O)CCNS(C)(=O)=O)C1` (centres undefined) the “Percent Effect” value was -0.3491%.
`Cc1nc(N2CCN(C)CC2)ncc1C(=O)N1CCN(C)CC1` was tested, and the “Percent Effect” value was 120.1%.
For `Cc1cnn(CC2CCCN2C(=O)c2c(F)cccc2Cl)c1` (centres undefined), the “Percent Effect” value was 118.3%.
`Cc1nccn1-c1ccc(CNS(=O)(=O)N2CCCC(C)C2)cn1` (centres undefined) was tested, and the “Percent Effect” value was -3.486%.
In the case of `Cc1cc(NCC(=O)N(C)CC(F)(F)F)c(C(N)=O)cc1F`, the “Percent Effect” value is reported as -3.816%.
For `CC(Cn1cccn1)NC(=O)NCCCN1CCc2ccccc2C1` (centres undefined), the “Percent Effect” value was -5.201%.
`O=C(CCc1nc(Cl)n[nH]1)NC1CCCN(C2Cc3ccccc3C2)C1` (centres undefined) was tested, and the “Percent Effect” value was -44.69%.
In the case of `CCCc1nc(C)cc(N2CCC3(CCC(=O)N(CC(N)=O)C3)CC2)n1`, the “Percent Effect” value is reported as 1.453%.
`COc1ccc(CN2CCC3(CC2)CN(c2ccccn2)CCO3)cc1.O=C(O)C(F)(F)F.O=C(O)C(F)(F)F` was tested, and the “Percent Effect” value was -0.9926%.
For `O=C(NC1CC1)[C@@H]1C[C@@H]2CCN(Cc3ccccc3)C[C@@H]2O1.O=C(O)C(F)(F)F`, the “Percent Effect” value was -0.7056%.
In the case of `Cc1cc(C(=O)N2CCCC2)ccc1NCC(=O)N1CCOCC1`, the “Percent Effect” value is reported as 96.96%.
In the case of `CC(C(=O)N(C)C1CCCCC1)S(=O)(=O)Cc1csc(-c2cccs2)n1` (centres undefined), the “Percent Effect” value is reported as -23.89%.
For `Cc1cc(-c2nn(C)c(Cl)c2CN2CCN(C)C(C(=O)O)C2)no1` (centres undefined), the “Percent Effect” value was -9.468%.
In the case of `CCc1nc(N2CCCC(CCCOC)(C(=O)O)C2)ncc1C` (centres undefined), the “Percent Effect” value is reported as -7.437%.
With `CC(C)(Cn1cnc(-c2ccccc2)c1-c1ccco1)N1CCOCC1` the “Percent Effect” value was 0.7687%.
In the case of `COc1ncccc1CNC(=O)c1cc(F)cc(Br)c1`, the “Percent Effect” value is reported as 12.35%.
For `CCCS(=O)(=O)N1C[C@@H](Oc2ccccn2)[C@H]2OCCC[C@H]21.O=C(O)C(F)(F)F`, the “Percent Effect” value was 4.768%.
For `CCn1nc(C)cc1C(=O)N1CCOc2ccc(OC)cc21`, the “Percent Effect” value was 4.6%.
In the case of `Cn1ccc(CN2CCC3(CCCN3CC3CC3)CC2)n1.O=C(O)C(F)(F)F.O=C(O)C(F)(F)F`, the “Percent Effect” value is reported as 89.46%.
`O=C1CCC2(CCOC2)CN1Cc1nc2ccc(Cl)cc2[nH]1` (centres undefined) was tested, and the “Percent Effect” value was -5.094%.
In the case of `CC(C)Nc1nc2c(c(NC3CC3)n1)CN(C(=O)c1ccsc1)CC2`, the “Percent Effect” value is reported as 4.633%.
For `COC(=O)CN1Cc2cc3c(cc2NCCC1=O)OCO3`, the “Percent Effect” value was 87.85%.
`Cc1occc1C(=O)N1CCC(C(O)c2ccc(Cl)cc2)CC1` (centres undefined) was tested, and the “Percent Effect” value was -7.182%.
With `CN(C)Cc1nnc(C2CCCN(Cc3ccc(Cl)s3)C2)n1C` (centres undefined) the “Percent Effect” value was -1.038%.
`CCN(CC)CC1CN(Cc2cccc(C#N)c2)Cc2nccn2C1.O=C(O)C(F)(F)F.O=C(O)C(F)(F)F` (centres undefined) was tested, and the “Percent Effect” value was 268.5%.
With `CN(CCOCC(F)(F)F)CC1CCN(CCO)CC1` the “Percent Effect” value was -6.866%.
For `CCN1CCN(c2nc(O)cc(Cc3ccccc3F)n2)CC1`, the “Percent Effect” value was 169.1%.
With `CCc1c(C(=O)N2CCCC(N(C)C)C2)cnn1C(C)(C)C` (centres undefined) the “Percent Effect” value was 105.9%.
With `Cc1cccc(NCc2nn(C)c(=O)[nH]2)c1` the “Percent Effect” value was -1.788%.
In the case of `CC(C)CN1CCc2[nH]cnc2C12CCN(C(=O)c1ccccn1)CC2`, the “Percent Effect” value is reported as 2.853%.
With `COc1cccc(CN2CCC(c3nnc(-c4cnc(C)cn4)o3)C2)c1` (centres undefined) the “Percent Effect” value was 84.16%.
`Cl.NC[C@H]1CC[C@H](c2c(C(N)=O)sc3ccccc32)CC1` was tested, and the “Percent Effect” value was 138.4%.
`Cc1cc(C)n(CC(C)NCCn2nc(C)c(Cl)c2C)n1` (centres undefined) was tested, and the “Percent Effect” value was 9.985%.
